Results taken from the supplement of paper PMC3334620.
Over roughly 33,000 sequences, “E-score (-0.5 to 0.5)” has its median near -0.056; the highest 2% begin near 0.38. Only a selection was taken, and the highest values are over-represented in it overall.

The sequences below were run against Stb4 (UniProt P50104) (assay: PBM E-score (8-mer binding enrichment) (E-score (-0.5 to 0.5)); higher = stronger / more preferred TF binding). Conditions: protein concentration: 200 nM; construct: GST-DNA-binding domain.
Sequence of UniProt P50104 (P50104 whole entry, the tested form may be a part): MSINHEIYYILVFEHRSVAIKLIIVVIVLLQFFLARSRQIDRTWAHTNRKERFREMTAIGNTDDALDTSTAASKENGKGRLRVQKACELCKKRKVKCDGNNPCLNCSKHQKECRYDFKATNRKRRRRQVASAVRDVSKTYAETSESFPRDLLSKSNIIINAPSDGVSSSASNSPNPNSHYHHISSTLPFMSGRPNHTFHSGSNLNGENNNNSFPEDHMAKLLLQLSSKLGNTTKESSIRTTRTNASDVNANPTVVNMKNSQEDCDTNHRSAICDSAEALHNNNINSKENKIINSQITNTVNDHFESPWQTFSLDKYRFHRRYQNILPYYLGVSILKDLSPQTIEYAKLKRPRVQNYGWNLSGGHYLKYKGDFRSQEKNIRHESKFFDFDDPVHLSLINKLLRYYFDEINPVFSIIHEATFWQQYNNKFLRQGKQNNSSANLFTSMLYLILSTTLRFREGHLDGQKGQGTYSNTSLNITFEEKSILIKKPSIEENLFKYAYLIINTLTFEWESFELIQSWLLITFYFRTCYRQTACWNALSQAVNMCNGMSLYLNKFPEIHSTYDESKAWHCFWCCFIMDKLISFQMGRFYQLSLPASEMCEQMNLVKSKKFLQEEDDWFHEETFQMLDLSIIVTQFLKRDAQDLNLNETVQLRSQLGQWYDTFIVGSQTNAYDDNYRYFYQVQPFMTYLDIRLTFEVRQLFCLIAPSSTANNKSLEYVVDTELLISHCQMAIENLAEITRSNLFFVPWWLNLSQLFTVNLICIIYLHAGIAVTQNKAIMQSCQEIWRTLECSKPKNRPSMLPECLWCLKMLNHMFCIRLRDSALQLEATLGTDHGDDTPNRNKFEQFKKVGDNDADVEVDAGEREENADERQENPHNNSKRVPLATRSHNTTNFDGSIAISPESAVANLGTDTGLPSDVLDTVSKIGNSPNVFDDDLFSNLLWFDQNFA
Procedure, shortened: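 Bound GST-tagged yeast transcription factors, applied at about 100-200 nM to double-stranded universal all-10-mer Agilent arrays, were detected with fluorescent anti-GST. Scans were normalised with masliner. A modified Wilcoxon-Mann-Whitney statistic, the E-score, was assigned to each ungapped eight-base word pooled with its reverse complement by the Universal PBM Analysis Suite.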
In the case of TCCGAGAA, the “PBM E-score” value is reported as 0.455. AACCGAAC was tested, and the “PBM E-score” value was 0.356. In the case of GAAGCCCA, the “PBM E-score” value is reported as -0.1. With AAATCATT the “PBM E-score” value was -0.067. With AGTCCGAC the “PBM E-score” value was 0.11. In the case of CACGTGTA, the “PBM E-score” value is reported as -0.0718. In the case of AGATGAAG, the “PBM E-score” value is reported as -0.0847. For CTCGGAAG, the “PBM E-score” value was 0.48. With ACGGGACA the “PBM E-score” value was 0.276. For ACGGGTAA, the “PBM E-score” value was 0.328. In the case of ACCAGCCG, the “PBM E-score” value is reported as 0.256. In the case of AGCCGGAT, the “PBM E-score” value is reported as 0.396. For CACTCGGG, the “PBM E-score” value was 0.371. For GTCAGAAA, the “PBM E-score” value was -0.203. In the case of AGGCGGAA, the “PBM E-score” value is reported as 0.278. CGAGTCAA was tested, and the “PBM E-score” value was -0.0247. AGAGTGCG was tested, and the “PBM E-score” value was -0.164. In the case of TAGATGCA, the “PBM E-score” value is reported as -0.222. For ATTGGATA, the “PBM E-score” value was -0.121. For CAACTAGG, the “PBM E-score” value was -0.0487. With GTACGGAA the “PBM E-score” value was 0.323. For AACGGAAA, the “PBM E-score” value was 0.393. In the case of CCTCTTTA, the “PBM E-score” value is reported as -0.157. In the case of ACTCGGTC, the “PBM E-score” value is reported as 0.204. ATCTTCCC was tested, and the “PBM E-score” value was 0.226. With GGTTGGTA the “PBM E-score” value was 1e-05. CACGGAAG was tested, and the “PBM E-score” value was 0.36. CCTTGTGA was tested, and the “PBM E-score” value was -0.0811. AGAAAGGG was tested, and the “PBM E-score” value was -0.138. With CTAGGATA the “PBM E-score” value was -0.0673. With CGGAAAGC the “PBM E-score” value was 0.386. In the case of CCGCTATA, the “PBM E-score” value is reported as 0.0382. In the case of ATATAGCC, the “PBM E-score” value is reported as 0.183. ACGAGGCG was tested, and the “PBM E-score” value was -0.0457. With AGTCTCGC the “PBM E-score” value was -0.0759. In the case of ATCTATGA, the “PBM E-score” value is reported as -0.0937. ACTCGTCT was tested, and the “PBM E-score” value was -0.126. For GCACGGAA, the “PBM E-score” value was 0.327. In the case of TGTCCGAA, the “PBM E-score” value is reported as 0.35. In the case of ATCATCCC, the “PBM E-score” value is reported as 0.052. With GCCGGATA the “PBM E-score” value was 0.409. With CCTCGGCA the “PBM E-score” value was 0.461. With GAATCTTA the “PBM E-score” value was -0.0785. For AGCTTCGC, the “PBM E-score” value was -0.276. For CCTCCCGA, the “PBM E-score” value was 0.387. For CGATTTGA, the “PBM E-score” value was -0.0548. CGTTGATA was tested, and the “PBM E-score” value was 0.0343. With ATCCGCAG the “PBM E-score” value was 0.285. For GGCGGAAC, the “PBM E-score” value was 0.356. In the case of AGTCACAA, the “PBM E-score” value is reported as -0.173. For ACTCCCGA, the “PBM E-score” value was 0.411. In the case of CTGAACAA, the “PBM E-score” value is reported as -0.0548. In the case of GTGGGAAC, the “PBM E-score” value is reported as -0.102. For ACAGCCGA, the “PBM E-score” value was 0.383. For TCCCGACA, the “PBM E-score” value was 0.355. With CCTATTCA the “PBM E-score” value was -0.0251. In the case of TGAGCTAA, the “PBM E-score” value is reported as -0.15. With GTTCCCGA the “PBM E-score” value was 0.419. For ATCTTCGG, the “PBM E-score” value was 0.423. With GACTCAGC the “PBM E-score” value was -0.191. With ATGCTCGC the “PBM E-score” value was -0.239. ACGAGTTC was tested, and the “PBM E-score” value was -0.00258. In the case of AGCGCTCG, the “PBM E-score” value is reported as -0.0312. CCGCTCGA was tested, and the “PBM E-score” value was 0.11. With GGAGCCGA the “PBM E-score” value was 0.379. CCACTGCA was tested, and the “PBM E-score” value was -0.135. With ACCGAGAA the “PBM E-score” value was 0.311. For AACCGAAA, the “PBM E-score” value was 0.372. For AGTAGGGG, the “PBM E-score” value was 0.0719. In the case of ATTGGTAA, the “PBM E-score” value is reported as -0.137. In the case of CGAGTAAC, the “PBM E-score” value is reported as 0.166. With CTCGAATC the “PBM E-score” value was -0.207. For GGATCATA, the “PBM E-score” value was 0.228. CCCGAAGC was tested, and the “PBM E-score” value was 0.371. CCCGGACA was tested, and the “PBM E-score” value was 0.264. With ATCCGCGA the “PBM E-score” value was 0.247. CCCGAGTA was tested, and the “PBM E-score” value was 0.383. CACACTGG was tested, and the “PBM E-score” value was -0.18. For AGGAAGAA, the “PBM E-score” value was -0.278. For CGGTCCGA, the “PBM E-score” value was 0.449. ACCGGACG was tested, and the “PBM E-score” value was 0.146. In the case of CCTAGGGC, the “PBM E-score” value is reported as -0.153. With CAGCGGTC the “PBM E-score” value was -0.186. GTATCCGA was tested, and the “PBM E-score” value was 0.487. For CCGGAAGC, the “PBM E-score” value was 0.395. For ACCGCTTG, the “PBM E-score” value was -0.0825. In the case of GGGAAATA, the “PBM E-score” value is reported as 0.157. With ATGTTCGA the “PBM E-score” value was -0.112. ACTCCGGC was tested, and the “PBM E-score” value was 0.281. In the case of CATCCAGG, the “PBM E-score” value is reported as -0.178. AAGTTCCG was tested, and the “PBM E-score” value was 0.434. With GATCCAAA the “PBM E-score” value was -0.0151. With ACGACGGA the “PBM E-score” value was 0.22. CGTTGGAG was tested, and the “PBM E-score” value was -0.232.
